This is an account of results in PubChem BioAssay (Tox21).

Values without a mark were called inactive. Records with an inconclusive call do not appear. Calls of active or inactive are those of the source. Unless noted, calls come from the whole dose curve.

Experiment [1] is described as follows: qHTS assay to identify small molecule antagonists of the sonic hedgehog signaling (Shh) pathway (AID 1259369). Note: nearly all actives have a fitted effect of over 45% in size. Note: potency is the fitted concentration of half-maximal effect. The essentials:
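NIH/3T3-derived Gli1-Luc reporter cells plated 4 h, dosed with compound, then stimulated with conditioned medium for 24 h at 37 C. Firefly luciferase luminescence read after 30 min with detection reagent at room temperature.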

The target in experiment [2] is Estrogen receptor beta (Homo sapiens) (UniProt Q92731). The experiment can be described thus: qHTS assay to identify small molecule agonists of the estrogen receptor beta (ER-beta) signaling pathway (AID 1259377; active = well fitted activation curve with a large enough effect in the signal ratio in the repeat runs, not every such curve was filed as active; the % refers to the signal ratio). The essentials:
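A UAS-controlled beta-lactamase reporter in ER-beta-UAS-bla HEK293T cells reports receptor activation. Compounds act for 16 hr at 37C in 2% charcoal-stripped serum, and a FRET substrate is read by fluorescence after 2 hours.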

A short description of experiment [3]: qHTS assay to identify small molecule agonists of the androgen receptor (AR) signaling pathway in the presence of an antagonist - cell viability counter screen (AID 1259379; active = well fitted curve in the direction sought with a large enough effect in the repeat runs; an effect the other way counts as inactive or inconclusive;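 note: MDA-kb2 human breast cancer cells carrying an MMTV luciferase reporter; series mostly up to about 92 µM; nearly all actives have a fitted effect of over 25% in size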). The essentials:
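MDA-kb2 cells (MMTV-luciferase, AR/GR), 3,000/well, 5 h attachment, then 3.0 µM nilutamide (final) and compounds at 15 concentrations. Viability by CellTiter-Fluor fluorescence after 16 h at 37 °C, 0% CO2, in the reporter wells.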

Experiment [4] in a line: qHTS assay to identify small molecule agonists of the estrogen receptor beta (ER-beta) signaling pathway - cell viability counter screen (AID 1259380; active = well fitted curve in the direction sought with a large enough effect in the repeat runs; an effect the other way counts as inactive or inconclusive; note: nearly all actives have a fitted effect of over 30% in size; note: potency is the fitted concentration of half-maximal effect). The essentials:
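ER-beta-UAS-bla HEK293T cells in medium with 2% charcoal-stripped FBS, pre-incubated 6 hr, then treated 16 hr at 37C. Cytotoxicity read in the same wells by CellTiter-Glo luminescence after 30 min at room temperature.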

Experiment [5] addresses Estrogen receptor (Homo sapiens) (UniProt P03372). The experiment can be described thus: qHTS assay to identify small molecule agonists of the estrogen receptor alpha (ER-alpha) signaling pathway in the presence of an antagonist (AID 1259383). Note: top concentration of the series differs between compounds; nearly all actives have a fitted effect of over 15% in size. In short, it runs like this: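 VM7Luc4E2 cells express endogenous full-length ER-alpha with an ERE-luciferase reporter and were hormone-deprived for 5 days. Compounds at 15 concentrations were added with 10.0nM ICI-182,780 for 22hr at 37C. Luminescence was read with ONE-Glo.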

Experiment [6] in a line: qHTS assay to identify small molecule agonists or antagonists of the thyroid stimulating hormone receptor (TSHR) signaling pathway - wild type cell line counter screen (AID 1259384). In short, it runs like this:
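Counter screen in untransfected Hek293: compounds (15-point titration, triplicate) plus phosphodiesterase inhibitor Ro20-1724 added after 18 h plating; 30 min RT. Intracellular cAMP via competitive d2/cryptate immunoassay, 1 h incubation.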

The target in experiment [7] is Thyrotropin receptor (Homo sapiens) (UniProt P16473). In words: qHTS assay to identify small molecule antagonists of the thyroid stimulating hormone receptor (TSHR) signaling pathway (AID 1259385). Note: nearly all actives have a fitted effect of over 20% in size. In short, it runs like this: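 Antagonist mode: compound-treated TSHR-expressing HEK293 cells were stimulated with 1.5 ng/mL TSH (final) in presence of Ro20-1724 for 30 min at RT. HTRF cAMP detection after 1 h; each compound tested at 15 concentrations, triplicate.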

Experiment [8] is described as follows: qHTS assay to identify small molecule agonists of the estrogen receptor alpha (ER-alpha) signaling pathway in the presence of an antagonist - cell viability counter screen (AID 1259386; active = well fitted curve in the direction sought with a large enough effect in the repeat runs; an effect the other way counts as inactive or inconclusive;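 note: cells exposed to compounds for 22 h at 37 °C before the viability read; nearly all actives have a fitted effect of over 30% in size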; note: potency is the fitted concentration of half-maximal effect). In short, it runs like this:
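Cell viability in VM7Luc4E2 cells (endogenous full-length ER-alpha) measured by CellTiter-Fluor fluorescence in the same wells as the luciferase screen. Cells pre-cultured 5 days in charcoal-stripped serum, then treated 22 h with compounds at 15 concentrations plus 10.0nM ICI-182,780.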

Experiment [9] addresses Progesterone receptor (Homo sapiens) (UniProt P06401). In words: qHTS assay to identify small molecule agonists of the progesterone receptor (PR) signaling pathway (AID 1346784). Note: nearly all actives have a fitted effect of over 30% in size. The essentials:
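Agonist mode, quantitative HTS format in a HEK 293T line expressing a UAS-controlled beta-lactamase reporter; 16 hr compound exposure at 37C in 2% charcoal-stripped FBS, then LiveBLAzer B/G FRET fluorescence.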

Experiment [10] can be described thus: qHTS assay to identify small molecule antagonists of the progesterone receptor (PR) signaling pathway - cell viability counter screen (AID 1346798; active = well fitted curve in the direction sought with a large enough effect in the repeat runs; an effect the other way counts as inactive or inconclusive; note: nearly all actives have a fitted effect of over 50% in size; note: potency is the fitted concentration of half-maximal effect). In short, it runs like this: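 Same-well multiplex: after 16 hr at 37C with compound and R5020 stimulation, HEK293T cells carrying a UAS-bla reporter received LiveBLAzer substrate (2 hr RT), then CellTiter-Glo (30 min RT) for luminescent viability.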

The nature of experiment [11]: qHTS assay to identify small molecule agonists of the progesterone receptor (PR) signaling pathway - cell viability counter screen (AID 1346799). Note: nearly all actives have a fitted effect of over 45% in size. In short, it runs like this: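 Counter screen for cytotoxicity: compound-treated PR-UAS-bla HEK293T cells (16 hr, 37C, 5% CO2) were assayed with CellTiter-Glo, luminescence measured after 30 min at room temperature.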
Experiment [12] is described as follows: qHTS assay to identify small molecule agonists of the TGF-beta/Smad signaling pathway - cell viability counter screen (AID 1346829; active = well fitted curve in the direction sought with a large enough effect in the repeat runs; an effect the other way counts as inactive or inconclusive; note: top concentration of the series differs between compounds; nearly all actives have a fitted effect of over 45% in size). The essentials:
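Same-well cytotoxicity: CellTiter-Glo added after the 2 hr room-temperature beta-lactamase substrate step, luminescence measured 30 min later; cells had 5 hr of compound at 37 C.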

The nature of experiment [13]: qHTS assay to identify small molecule agonists of the TGF-beta/Smad signaling pathway (AID 1346859; active = well fitted activation curve with a large enough effect in the signal ratio in the repeat runs, not every such curve was filed as active; the % refers to the signal ratio; note: series mostly up to about 77 µM). In short, it runs like this:
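Smad-responsive beta-lactamase reporter cells (HEK 293T) received compounds from DMSO stocks after overnight attachment, were incubated 5 hr, then treated 2 hr with FRET substrate before dual-emission fluorescence measurement (405 nm excitation).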

Experiment [14] in a line: qHTS assay to identify small molecule antagonists of the estrogen receptor beta (ER-beta) signaling pathway - cell viability counter screen (AID 1259382; active = well fitted curve in the direction sought with a large enough effect in the repeat runs; an effect the other way counts as inactive or inconclusive; note: nearly all actives have a fitted effect of over 55% in size; note: potency is the fitted concentration of half-maximal effect). In short, it runs like this: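 ER-beta-UAS-bla HEK293T cells in 2% charcoal-stripped FBS medium, treated with compound plus 1 nM 17-beta-estradiol for 16 h at 37C. Viability read by CellTiter-Glo luminescence after 30 min at room temperature in the same wells.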

The target in experiment [15] is Progesterone receptor (Homo sapiens) (UniProt P06401). The experiment can be described thus: qHTS assay to identify small molecule antagonists of the progesterone receptor (PR) signaling pathway (AID 1346795; active = well fitted inhibition curve with a large enough effect in the signal ratio in the repeat runs, not every such curve was filed as active; the % refers to the signal ratio). The essentials: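 HEK293T PR-UAS-bla reporter cells in charcoal-stripped serum (2%) received compound after a 6 hr settling period, followed by R5020 agonist at 1 nM final; 16 hr incubation preceded the FRET substrate step and fluorescence measurement.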

Experiment [16] is described as follows: qHTS assay to identify small molecule antagonists of the TGF-beta/Smad signaling pathway - cell viability counter screen (AID 1346824; active = well fitted curve in the direction sought with a large enough effect in the repeat runs; an effect the other way counts as inactive or inconclusive; note: nearly all actives have a fitted effect of over 50% in size). The essentials:
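Cytotoxicity counter-screen run in the same wells as the beta-lactamase Smad reporter read: CellTiter-Glo luminescence after 30 min at room temperature. HEK 293T SBE-bla cells had 5 hr compound exposure at 37 C with TGF-beta1 (0.25 ng/mL stock).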

The target in experiment [17] is Thyrotropin-releasing hormone receptor (Homo sapiens) (UniProt P34981). The experiment can be described thus: qHTS assay to identify small molecule agonists of the thyrotropin-releasing hormone receptor (TRHR) signaling pathway (AID 1346891). Note: series mostly up to about 58 µM. In short, it runs like this: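 Agonist-mode calcium mobilisation screen: TRHR-transfected HEK293 cells cultured overnight (18 h), dye-loaded for 2 h at 37 °C, exposed to compounds, and monitored by fluorescence for 3 min.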

Experiment [18] shares this target. The experiment can be described thus: qHTS assay to identify small molecule antagonists of the thyrotropin-releasing hormone receptor (TRHR) signaling pathway (AID 1346877; active = well fitted inhibition curve with a large enough effect in the repeat runs, not every such curve was filed as active; note: series mostly up to about 51 µM). The essentials: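 TRHR-expressing HEK293 cells loaded with calcium dye for 2 h at 37 C; compounds pre-incubated 5 min at room temperature before TRH challenge at 1 nM final. Intracellular calcium fluorescence read kinetically for 3 min; 15 concentrations in triplicate.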

The target of experiment [19] is Estrogen receptor beta (Homo sapiens) (UniProt Q92731). In words: qHTS assay to identify small molecule antagonists of the estrogen receptor beta (ER-beta) signaling pathway (AID 1259378; active = well fitted inhibition curve with a large enough effect in the signal ratio in the repeat runs, not every such curve was filed as active; the % refers to the signal ratio; note: potency is the fitted concentration of half-maximal effect). In short, it runs like this:
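Antagonist mode: compounds added to beta-lactamase reporter HEK293T ER-beta-UAS cells stimulated with E2 (1nM final), 16 hr at 37C. LiveBLAzer B/G FRET substrate, 2 hours room temperature, fluorescence read-out.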

The target in experiment [20] is Androgen receptor (Homo sapiens) (UniProt P10275). In words: qHTS assay to identify small molecule agonists of the androgen receptor (AR) signaling pathway in the presence of an antagonist (AID 1259381). Note: nearly all actives have a fitted effect of over 15% in size. The essentials: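 MDA-kb2 cells carrying MMTV-luciferase (AR/GR responsive), 3,000 cells/well, co-treated with 3.0 uM nilutamide final. Compounds at 15 concentrations, 16 hr at 37C without CO2. Luciferase luminescence read after 30 min with ONE-Glo.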
Sequence of Androgen receptor (Homo sapiens) (P10275 whole entry, looked up): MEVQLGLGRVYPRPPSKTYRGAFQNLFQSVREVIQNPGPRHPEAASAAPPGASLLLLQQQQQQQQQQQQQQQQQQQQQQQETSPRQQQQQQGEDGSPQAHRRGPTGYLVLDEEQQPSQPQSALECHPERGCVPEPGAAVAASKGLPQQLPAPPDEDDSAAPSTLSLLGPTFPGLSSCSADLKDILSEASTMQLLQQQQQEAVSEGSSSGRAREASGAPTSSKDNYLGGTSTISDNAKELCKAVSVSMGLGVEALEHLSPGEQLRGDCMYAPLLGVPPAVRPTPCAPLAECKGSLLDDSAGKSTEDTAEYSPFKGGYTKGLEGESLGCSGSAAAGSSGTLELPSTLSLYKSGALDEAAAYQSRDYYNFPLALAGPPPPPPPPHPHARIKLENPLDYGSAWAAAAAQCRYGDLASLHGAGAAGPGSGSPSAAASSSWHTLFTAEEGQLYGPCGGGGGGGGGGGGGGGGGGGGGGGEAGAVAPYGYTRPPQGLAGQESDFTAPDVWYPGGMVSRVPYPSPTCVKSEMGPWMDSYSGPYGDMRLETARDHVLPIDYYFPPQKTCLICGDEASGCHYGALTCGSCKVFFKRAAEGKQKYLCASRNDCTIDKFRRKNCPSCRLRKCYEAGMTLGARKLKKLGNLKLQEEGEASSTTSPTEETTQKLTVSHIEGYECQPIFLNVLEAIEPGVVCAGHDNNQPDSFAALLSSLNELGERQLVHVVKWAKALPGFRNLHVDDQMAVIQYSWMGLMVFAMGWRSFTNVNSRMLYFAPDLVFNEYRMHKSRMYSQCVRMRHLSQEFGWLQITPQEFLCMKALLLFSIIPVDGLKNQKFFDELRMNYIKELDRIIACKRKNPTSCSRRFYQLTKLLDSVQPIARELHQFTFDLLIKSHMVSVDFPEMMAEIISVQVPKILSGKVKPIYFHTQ

Sequence of Thyrotropin receptor (Homo sapiens) (P16473 whole entry, looked up): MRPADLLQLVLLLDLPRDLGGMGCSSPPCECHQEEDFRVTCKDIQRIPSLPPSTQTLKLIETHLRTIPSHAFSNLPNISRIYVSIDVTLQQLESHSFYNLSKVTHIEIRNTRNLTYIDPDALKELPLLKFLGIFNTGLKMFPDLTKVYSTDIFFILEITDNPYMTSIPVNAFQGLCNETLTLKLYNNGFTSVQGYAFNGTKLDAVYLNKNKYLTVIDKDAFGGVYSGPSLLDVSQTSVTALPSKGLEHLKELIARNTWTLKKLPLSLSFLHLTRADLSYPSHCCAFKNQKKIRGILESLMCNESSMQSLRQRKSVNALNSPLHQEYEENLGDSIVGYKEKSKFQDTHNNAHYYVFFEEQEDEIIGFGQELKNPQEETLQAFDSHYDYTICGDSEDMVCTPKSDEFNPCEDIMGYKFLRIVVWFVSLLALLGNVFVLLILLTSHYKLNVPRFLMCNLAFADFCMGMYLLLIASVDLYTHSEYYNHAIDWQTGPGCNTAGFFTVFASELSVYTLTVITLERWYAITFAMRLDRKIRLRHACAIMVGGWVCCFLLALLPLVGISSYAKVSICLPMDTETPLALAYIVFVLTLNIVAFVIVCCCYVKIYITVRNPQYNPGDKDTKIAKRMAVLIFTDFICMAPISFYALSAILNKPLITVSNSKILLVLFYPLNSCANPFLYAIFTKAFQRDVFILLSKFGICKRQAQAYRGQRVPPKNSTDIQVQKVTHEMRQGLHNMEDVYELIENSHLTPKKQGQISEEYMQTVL
Sequence of Progesterone receptor (Homo sapiens) (P06401 whole entry, looked up): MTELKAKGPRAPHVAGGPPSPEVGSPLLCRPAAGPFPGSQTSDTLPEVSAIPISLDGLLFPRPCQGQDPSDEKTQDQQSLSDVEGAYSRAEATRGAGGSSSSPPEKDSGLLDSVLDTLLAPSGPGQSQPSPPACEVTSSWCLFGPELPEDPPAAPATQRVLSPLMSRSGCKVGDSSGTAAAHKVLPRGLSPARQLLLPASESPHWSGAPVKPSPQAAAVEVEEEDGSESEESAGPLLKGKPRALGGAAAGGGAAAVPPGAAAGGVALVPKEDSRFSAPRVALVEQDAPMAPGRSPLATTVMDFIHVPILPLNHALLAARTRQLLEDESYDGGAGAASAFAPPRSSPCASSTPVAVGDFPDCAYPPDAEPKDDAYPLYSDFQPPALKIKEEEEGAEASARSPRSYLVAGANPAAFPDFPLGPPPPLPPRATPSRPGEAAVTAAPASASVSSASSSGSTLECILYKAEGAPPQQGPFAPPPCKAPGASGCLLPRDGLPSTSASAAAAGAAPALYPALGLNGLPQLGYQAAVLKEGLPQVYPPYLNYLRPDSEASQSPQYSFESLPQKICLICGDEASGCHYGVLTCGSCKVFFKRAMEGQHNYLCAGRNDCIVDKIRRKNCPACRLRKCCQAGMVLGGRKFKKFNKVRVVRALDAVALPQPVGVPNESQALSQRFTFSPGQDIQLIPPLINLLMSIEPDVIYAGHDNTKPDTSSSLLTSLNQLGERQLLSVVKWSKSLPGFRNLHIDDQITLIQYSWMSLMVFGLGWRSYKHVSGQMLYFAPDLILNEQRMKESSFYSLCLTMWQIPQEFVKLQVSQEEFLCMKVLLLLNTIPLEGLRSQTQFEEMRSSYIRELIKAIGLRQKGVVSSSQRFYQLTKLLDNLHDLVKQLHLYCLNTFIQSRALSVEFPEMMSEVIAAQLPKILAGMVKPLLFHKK
Sequence of Estrogen receptor (Homo sapiens) (P03372 whole entry, looked up): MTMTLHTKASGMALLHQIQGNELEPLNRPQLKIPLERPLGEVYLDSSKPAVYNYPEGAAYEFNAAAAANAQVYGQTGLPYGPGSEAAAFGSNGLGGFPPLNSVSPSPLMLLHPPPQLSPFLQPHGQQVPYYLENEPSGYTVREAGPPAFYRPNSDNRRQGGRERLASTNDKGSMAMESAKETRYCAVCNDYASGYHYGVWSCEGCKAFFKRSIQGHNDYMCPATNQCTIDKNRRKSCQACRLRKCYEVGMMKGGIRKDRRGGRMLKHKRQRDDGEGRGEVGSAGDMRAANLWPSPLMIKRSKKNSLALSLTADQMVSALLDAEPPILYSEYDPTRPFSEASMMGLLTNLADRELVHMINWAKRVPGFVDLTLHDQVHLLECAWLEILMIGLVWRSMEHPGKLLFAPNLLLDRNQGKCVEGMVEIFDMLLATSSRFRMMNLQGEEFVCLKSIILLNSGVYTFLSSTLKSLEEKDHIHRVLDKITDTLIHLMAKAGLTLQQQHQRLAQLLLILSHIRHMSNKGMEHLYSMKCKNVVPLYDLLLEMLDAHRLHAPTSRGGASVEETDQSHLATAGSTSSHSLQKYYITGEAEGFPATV
Sequence of Estrogen receptor beta (Homo sapiens) (Q92731 whole entry, looked up): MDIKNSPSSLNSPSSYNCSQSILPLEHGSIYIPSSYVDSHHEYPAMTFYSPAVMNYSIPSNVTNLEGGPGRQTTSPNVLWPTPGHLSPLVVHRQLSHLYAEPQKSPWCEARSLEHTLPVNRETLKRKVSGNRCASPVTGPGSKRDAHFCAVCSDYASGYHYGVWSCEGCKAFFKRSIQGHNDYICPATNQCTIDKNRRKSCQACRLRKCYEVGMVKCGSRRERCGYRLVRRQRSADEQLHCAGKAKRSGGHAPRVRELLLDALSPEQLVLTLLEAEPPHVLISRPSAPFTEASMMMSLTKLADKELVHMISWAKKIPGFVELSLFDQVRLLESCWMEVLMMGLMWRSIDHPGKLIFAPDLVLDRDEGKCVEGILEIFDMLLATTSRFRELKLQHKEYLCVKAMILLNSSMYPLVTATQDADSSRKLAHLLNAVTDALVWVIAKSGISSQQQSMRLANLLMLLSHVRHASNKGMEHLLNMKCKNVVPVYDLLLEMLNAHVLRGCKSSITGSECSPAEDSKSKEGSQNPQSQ
Sequence of Thyrotropin-releasing hormone receptor (Homo sapiens) (P34981 whole entry, looked up): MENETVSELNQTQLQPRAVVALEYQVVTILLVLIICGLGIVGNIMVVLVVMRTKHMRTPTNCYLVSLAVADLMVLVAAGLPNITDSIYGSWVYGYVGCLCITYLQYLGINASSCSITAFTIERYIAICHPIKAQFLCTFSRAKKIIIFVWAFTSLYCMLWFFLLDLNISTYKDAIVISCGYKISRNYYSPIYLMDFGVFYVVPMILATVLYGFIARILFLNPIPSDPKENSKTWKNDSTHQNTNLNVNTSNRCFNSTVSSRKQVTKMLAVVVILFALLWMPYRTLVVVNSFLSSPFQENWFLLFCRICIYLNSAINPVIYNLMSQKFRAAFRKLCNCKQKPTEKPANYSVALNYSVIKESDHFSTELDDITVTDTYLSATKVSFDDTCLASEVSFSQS

For the compound `O=c1[nH]cnc2ccccc12`, the Potency result in experiment [1], in experiment [2], in experiment [3], in [4], in experiment [5] and in experiment [6] was “inactive” each time. For the same compound, the Potency result in experiment [7], in [8], in [10], in experiment [11] and in [12] was “inactive” in each case. Further, the compound was classed as inactive in [9] and in [13].

For the compound `C#CCOC(=O)[C@@H](C)Oc1ccc(Oc2ncc(Cl)cc2F)cc1`, the Potency result in [1], in [2], in experiment [14], in experiment [5], in [6] and in experiment [7] was “inactive” each time. Moreover, the Potency entry in [8], in experiment [15], in [10], in experiment [16], in [12] and in [17] was “inactive” each time. Moreover, the outcome in [9] and in experiment [13] was inactive.

Turning to `CC[C@H](C)[C@@H](C(=O)O)n1sc2ccccc2c1=O`, the Potency in experiment [1] was 27.3 µM (active); in experiment [4], 54.5 µM (active); in [14], 30.6 µM (active); in [10], 30.6 µM (active). In addition, the Potency entry in experiment [2], in [3], in experiment [5], in experiment [6], in [7] and in experiment [8] was “inactive” throughout. Further, the Potency entry in experiment [15], in experiment [11], in experiment [16], in experiment [12] and in experiment [17] was “inactive” in each case. Further, the call in experiment [9], in [13] and in [18] was inactive.

`CCCCCOC(=O)COc1cc(N2C(=O)C3=C(CCCC3)C2=O)c(F)cc1Cl`: the Potency entry in [1], in experiment [2], in experiment [19], in [14], in experiment [5] and in experiment [6] was “inactive” throughout. Further, the Potency entry in [7], in [8], in experiment [15], in experiment [10], in [11] and in [16] was “inactive” each time. The Potency entry in [12] is “inactive”. The compound was classed as inactive in [9] and in experiment [13].

Turning to `O=[N+]([O-])c1cc[n+]([O-])cc1`, the Potency in [1] was 30.6 µM (active); in [19], 43.3 µM (active); in [8], 68.6 µM (active). In addition, the Potency result in experiment [3], in experiment [20], in experiment [5], in experiment [6], in [10] and in [12] was “inactive” in each case. Also, the Potency result in experiment [17] was “inactive”. Besides, the result in experiment [13] and in [18] was inactive.

Consider `C[Si](C)O[Si](C)(C)O[Si](C)(C)O[Si](C)C`, for which the Potency entry in [1], in [3], in [4], in experiment [14], in experiment [5] and in experiment [6] was “inactive” in each case. Moreover, the Potency result in experiment [7], in experiment [8], in experiment [15], in [10], in experiment [11] and in experiment [16] was “inactive” in each case. Besides, the Potency result in experiment [12] and in experiment [17] was “inactive” each time. Also, the outcome in experiment [9], in experiment [13] and in [18] was inactive.

As to `CCCC[C@H]1CN(CC2CCOCC2)C(=O)OC12CCN(C1(C)CCN(C(=O)c3c(C)ncnc3C)CC1)CC2`, the Potency entry in [1], in experiment [3], in experiment [4], in [14], in experiment [6] and in experiment [7] was “inactive” each time. Also, the Potency entry in experiment [8], in experiment [15], in [10], in experiment [11], in experiment [12] and in experiment [17] was “inactive” in each case. Besides, the outcome in experiment [9], in experiment [13] and in [18] was inactive.
